In PubChem BioAssay (EPA / NIEHS):
Activity calls are given as the source filed them. The calls were made as follows: active = hit-call score of the fitted dose curve at least 0.9, where 1 is the maximum; inactive = score below 0.9.

Tests used:
[1] = target: Bile acid receptor (Homo sapiens) (UniProt Q96RI1); assay: ATG_IR1_CIS: Attagene CIS-FACTORIAL HepG2 Assay for human Nuclear Receptor Subfamily 1 Group H Member 4 (NR1H4), IR1 submotif (AID 2282946); conditions: IR1 reporter transcription, actives raise or lower the signal
Outline: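 HepG2 cells transiently transfected with multiple cis-promoter-driven reporter units to measure endogenous transcription factor activity; 24 h exposure. Reporter mRNA read by RT-PCR, FAM labelling, HpaI digestion and capillary electrophoresis. Bidirectional fit versus DMSO.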

[2] = ATG_GRE_CIS: Attagene CIS-FACTORIAL HepG2 Assay for human Glucocorticoid Response Elements (GRE) (AID 2282947); conditions: HepG2 GRE cis-reporter, Attagene multiplex mRNA; actives raise or lower the signal
Outline: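 Transiently transfected HepG2 cells carrying GRE cis-reporter units (endogenous TF activity) dosed 24 h; reporter mRNA quantified by RT-PCR, 6-FAM labelling, HpaI digestion and capillary electrophoresis. Bidirectional fit versus DMSO baseline.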

[3] = ATG_ISRE_CIS: Attagene CIS-FACTORIAL HepG2 Assay for human Interferon Regulatory Factor 1 (IRF1) binding to an Interferon-Stimulated Response Element (ISRE) (AID 2282948); conditions: HepG2 ISRE cis-reporter (Attagene), mRNA transcription readout; actives raise or lower the signal
Outline: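 HepG2 cells transiently transfected with multiplexed cis-promoter reporter units; after 24 h compound exposure, reporter mRNA quantified by RT-PCR, FAM labelling, HpaI digestion and capillary electrophoresis. Bidirectional fit versus DMSO baseline.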

[4] = ATG_M_06_CIS: Attagene CIS-FACTORIAL HepG2 Assay for M06 Transcription Factor (Internal Marker) (AID 2282950); conditions: HepG2 Attagene CIS-FACTORIAL M06 internal marker reporter; actives raise or lower the signal
Outline: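 Cells (HepG2, transiently carrying cis-driven reporter units) receive chemical for 24 h before RNA isolation. Reporter cDNA is PCR-amplified, FAM-labelled by primer extension, HpaI-digested and sized on a capillary analyser.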

[5] = target: Hepatocyte nuclear factor 6 (Homo sapiens) (UniProt Q9UBC0); assay: ATG_HNF6_CIS: Attagene CIS-FACTORIAL HepG2 Assay for human Hepatocyte Nuclear Factor 6 (HNF6) (AID 2282952); conditions: HepG2 Attagene cis-factorial HNF6 reporter transcription; actives raise or lower the signal
Outline: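 Cells are HepG2 carrying transiently transfected cis-promoter reporter units. Treatment lasts 24 h, after which reporter transcripts are reverse-transcribed, amplified, FAM-labelled and sized by capillary electrophoresis. DMSO serves as baseline.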

[6] = target: Heat shock factor protein 1 (Homo sapiens) (UniProt Q00613); assay: ATG_HSE_CIS: Attagene CIS-FACTORIAL HepG2 Assay for human Heat Shock Transcription Factor 1 (HSE) (AID 2282953); conditions: HepG2 HSE cis-reporter, Attagene RNA transcription; actives raise or lower the signal
Outline: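 Liver-derived HepG2 cells carry transiently introduced multiple reporter units governed by cis promoters. Reporter RNA measured 24 h post-dose through reverse transcription, PCR amplification, fluorescent labelling and capillary electrophoresis, normalised to DMSO.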

[7] = ATG_MRE_CIS: Attagene CIS-FACTORIAL HepG2 Assay for human Metal Responsive Element (MRE) (AID 2282954); conditions: HepG2 MRE cis-reporter transcription, Attagene multiplex; actives raise or lower the signal
Outline: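 HepG2 cells transiently transfected with cis-element-driven reporter units; mRNA measured 24 h after dosing. Reporter transcripts quantified by RT-PCR, FAM labelling, HpaI digestion and capillary electrophoresis; bidirectional fit versus DMSO.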

[8] = target: Hypoxia-inducible factor 1-alpha (Homo sapiens) (UniProt Q16665); assay: ATG_HIF1a_CIS: Attagene CIS-FACTORIAL HepG2 Assay for human Hypoxia Inducible Factor 1 (HIF1A) (AID 2282951); conditions: HepG2 Attagene cis-factorial HIF1a reporter transcription; actives raise or lower the signal
Outline: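 Endogenous-TF cis reporter readout, human HepG2 cells, 24 h incubation; mRNA detected via RT-PCR and capillary electrophoresis fluorescence; DMSO-normalised bidirectional fitting.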

[9] = ATG_PBREM_CIS: Attagene CIS-FACTORIAL HepG2 Assay for human Phenobarbital-responsive Enhancer Module (PBREM) (AID 2282955); conditions: HepG2 PBREM cis-reporter, Attagene multiplexed transcription; actives raise or lower the signal
Outline: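 Readout: reporter mRNA, fluorescent RT-PCR fragments separated by capillary electrophoresis. System: HepG2 transiently transfected with cis-regulated reporter units. Exposure: 24 h. Analysis: bidirectional, DMSO baseline.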

[10] = ATG_M_32_CIS: Attagene CIS-FACTORIAL HepG2 Assay for M32 Transcription Factor (Internal Marker) (AID 2282949); conditions: HepG2 Attagene cis-factorial M32 reporter, mRNA; actives raise or lower the signal;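 also: background control marker of the multiplexed CIS panel rather than a real target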
Outline: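 HepG2 cells transiently transfected with multiplexed cis-regulated reporter units, dosed 24 h. Reporter mRNA quantified by RT-PCR, 6-FAM labelling, HpaI digestion and capillary electrophoresis; bidirectional fit vs DMSO.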

Measured: AC50

Sequence of Hepatocyte nuclear factor 6 (Homo sapiens) (Q9UBC0 whole entry, looked up): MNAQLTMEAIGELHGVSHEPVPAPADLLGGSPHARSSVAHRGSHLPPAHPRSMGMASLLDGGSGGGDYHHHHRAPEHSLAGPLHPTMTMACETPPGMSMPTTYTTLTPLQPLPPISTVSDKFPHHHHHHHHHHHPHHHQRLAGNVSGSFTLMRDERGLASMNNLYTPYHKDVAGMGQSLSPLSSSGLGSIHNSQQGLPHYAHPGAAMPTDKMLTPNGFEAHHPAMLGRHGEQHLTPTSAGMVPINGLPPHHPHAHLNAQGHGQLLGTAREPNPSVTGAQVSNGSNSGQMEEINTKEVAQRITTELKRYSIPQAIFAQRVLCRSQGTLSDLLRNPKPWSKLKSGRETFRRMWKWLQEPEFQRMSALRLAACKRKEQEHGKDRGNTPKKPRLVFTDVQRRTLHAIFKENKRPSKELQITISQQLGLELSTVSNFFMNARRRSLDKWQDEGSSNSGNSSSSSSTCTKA
Sequence of Hypoxia-inducible factor 1-alpha (Homo sapiens) (Q16665 whole entry, looked up): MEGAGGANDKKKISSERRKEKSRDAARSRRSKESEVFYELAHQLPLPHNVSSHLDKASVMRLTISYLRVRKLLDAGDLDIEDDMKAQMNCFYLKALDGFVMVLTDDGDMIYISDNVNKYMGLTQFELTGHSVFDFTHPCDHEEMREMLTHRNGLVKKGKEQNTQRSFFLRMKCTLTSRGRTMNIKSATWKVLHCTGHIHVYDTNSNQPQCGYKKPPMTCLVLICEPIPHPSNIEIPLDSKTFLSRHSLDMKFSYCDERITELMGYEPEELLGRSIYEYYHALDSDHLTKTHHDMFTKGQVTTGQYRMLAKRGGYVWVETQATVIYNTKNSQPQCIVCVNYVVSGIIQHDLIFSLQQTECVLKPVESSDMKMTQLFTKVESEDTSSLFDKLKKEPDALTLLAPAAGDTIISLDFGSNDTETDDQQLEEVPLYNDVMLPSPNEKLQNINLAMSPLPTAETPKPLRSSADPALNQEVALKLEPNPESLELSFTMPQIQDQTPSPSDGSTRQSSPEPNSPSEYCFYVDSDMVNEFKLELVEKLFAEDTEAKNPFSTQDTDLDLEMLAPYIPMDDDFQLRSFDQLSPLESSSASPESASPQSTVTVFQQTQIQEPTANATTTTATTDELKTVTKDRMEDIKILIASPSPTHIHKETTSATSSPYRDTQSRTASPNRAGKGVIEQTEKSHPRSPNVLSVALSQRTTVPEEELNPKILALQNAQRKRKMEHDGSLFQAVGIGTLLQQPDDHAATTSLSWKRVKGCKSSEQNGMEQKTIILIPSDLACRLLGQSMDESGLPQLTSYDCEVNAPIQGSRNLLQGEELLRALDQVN
Sequence of Bile acid receptor (Homo sapiens) (Q96RI1 whole entry, looked up): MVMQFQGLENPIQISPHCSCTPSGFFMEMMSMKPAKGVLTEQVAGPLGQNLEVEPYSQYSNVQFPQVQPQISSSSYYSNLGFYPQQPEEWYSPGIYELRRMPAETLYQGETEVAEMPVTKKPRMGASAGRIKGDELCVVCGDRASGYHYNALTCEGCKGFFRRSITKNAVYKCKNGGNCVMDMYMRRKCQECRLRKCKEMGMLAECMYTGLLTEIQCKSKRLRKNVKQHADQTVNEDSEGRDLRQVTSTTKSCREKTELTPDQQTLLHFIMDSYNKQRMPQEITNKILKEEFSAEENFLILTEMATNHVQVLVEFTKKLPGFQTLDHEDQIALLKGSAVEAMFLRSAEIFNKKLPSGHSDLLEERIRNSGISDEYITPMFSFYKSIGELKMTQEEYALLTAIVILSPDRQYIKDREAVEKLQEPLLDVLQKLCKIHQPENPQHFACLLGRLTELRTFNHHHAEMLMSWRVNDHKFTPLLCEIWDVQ
Sequence of Heat shock factor protein 1 (Homo sapiens) (Q00613 whole entry, looked up): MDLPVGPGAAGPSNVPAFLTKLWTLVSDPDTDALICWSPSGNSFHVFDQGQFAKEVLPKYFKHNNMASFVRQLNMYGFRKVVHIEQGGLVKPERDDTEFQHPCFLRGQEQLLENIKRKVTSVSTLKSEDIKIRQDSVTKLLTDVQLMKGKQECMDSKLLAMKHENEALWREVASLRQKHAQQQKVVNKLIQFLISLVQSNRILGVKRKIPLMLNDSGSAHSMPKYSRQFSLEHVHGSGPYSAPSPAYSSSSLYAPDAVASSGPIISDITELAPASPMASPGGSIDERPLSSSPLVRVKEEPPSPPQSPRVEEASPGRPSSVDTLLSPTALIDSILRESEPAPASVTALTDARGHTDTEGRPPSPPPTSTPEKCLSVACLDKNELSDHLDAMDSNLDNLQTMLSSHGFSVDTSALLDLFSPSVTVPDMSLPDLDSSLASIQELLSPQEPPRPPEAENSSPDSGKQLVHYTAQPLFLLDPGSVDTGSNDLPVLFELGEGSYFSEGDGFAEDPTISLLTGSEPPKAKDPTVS

CCC(=O)/C=C/C1C(C)=CCCC1(C)C (stereo not drawn)
not listed: [8] | [9] | [10]
inactive: all other assays above

CC1CCC2CC1C2(C)C (stereo not drawn)
not listed: [10]
inactive: all other assays above

COC(C(=O)O)c1ccccc1 (stereo not drawn)
not listed: [6] | [9] | [10]
inactive: all other assays above

CC(C)(Oc1ccc(CCNC(=O)c2ccc(Cl)cc2)cc1)C(=O)O
not listed: [8]
inactive: all other assays above

NC(=O)c1ccccc1Cl
active: [3] 100 µM | [6] 62.7 µM
not listed: [9] | [10]
inactive: all other assays above

CCCCC/C=C/C=C/C=O
active: [1] 144 µM
not listed: [6] | [8]
inactive: all other assays above

Cc1c(N(C)C)c(=O)n(-c2ccccc2)n1C
not listed: [8]
inactive: all other assays above

CC(C)OP(=O)(CP(=O)(OC(C)C)OC(C)C)OC(C)C
not listed: [8]
inactive: all other assays above

CC(=O)C(C)=O
active: [1] 28.8 µM
not listed: [8]
inactive: all other assays above

CNC(=O)Oc1ccc2c(c1)[C@]1(C)CCN(C)[C@@H]1N2C
not listed: [8]
inactive: all other assays above

Nc1cc(N)cc(C(=O)O)c1
not listed: [8] | [9]
inactive: all other assays above

Nc1cc([N+](=O)[O-])ccc1Cl
not listed: [8]
inactive: all other assays above

CC1CCC(C(C)(C)O)CC1 (stereo not drawn)
not listed: [6]
inactive: all other assays above

O=C(O)CCCCCCCCCCC(=O)O
not listed: [4] | [10]
inactive: all other assays above

CC1=CC(=O)NS(=O)(=O)O1
not listed: [4]
inactive: all other assays above

CCCCCCCCCOC(C)=O
not listed: [8] | [9] | [10]
inactive: all other assays above

C#C[C@]1(O)CC[C@H]2[C@@H]3CCC4=Cc5oncc5C[C@]4(C)[C@H]3CC[C@@]21C
active: [1] 23.5 µM | [3] 31.2 µM | [5] 60.9 µM | [7] 27.3 µM
inactive: [2] | [4]

CN(C)CCCN
not listed: [10]
inactive: all other assays above

COC(=O)C1=C(C)NC(C)=C(C(=O)OCCN(C)Cc2ccccc2)C1c1cccc([N+](=O)[O-])c1 (stereo not drawn)
active: [3] 26.2 µM | [6] 54.6 µM | [7] 19.8 µM | [9] 0.238 µM
inactive: [1] | [2] | [10] | [4]

C=CC(=O)OCCn1c(=O)n(CCOC(=O)C=C)c(=O)n(CCOC(=O)C=C)c1=O
inactive: [4] | [5]
active: [1] 24.4 µM | [2] 33.4 µM | [3] 13 µM | [8] 16.8 µM | [7] 9.48 µM

CC(C)=CCC[C@H](C)CC=O
not listed: [6] | [8] | [9]
inactive: all other assays above

O=Cc1ccc(Cl)c([N+](=O)[O-])c1
inactive: [2] | [10] | [4] | [9]
active: [1] 63.7 µM | [3] 149 µM | [8] 139 µM | [5] 134 µM

CC(CC(C)(C)C)CC(C)(C)CC(C)(C)C (stereo not drawn)
not listed: [8]
inactive: all other assays above

COC(=O)c1ccc(C)cc1
not listed: [4]
inactive: all other assays above

CC(CCO)CCc1ccccc1 (stereo not drawn)
not listed: [4] | [9] | [10]
inactive: all other assays above

CCCCNC(=O)NS(=O)(=O)c1ccc(C)cc1
not listed: [7] | [8] | [9]
inactive: all other assays above

O=c1[nH]nnc2ccccc12
not listed: [2] | [7]
inactive: all other assays above

CC(=O)C=CC1=C(C)CCCC1(C)C
not listed: [2] | [9]
inactive: all other assays above

c1ccc(CCCc2ccccn2)cc1
active: [7] 81.5 µM | [9] 67 µM
not listed: [2] | [3]
inactive: all other assays above

CCCC/C=C\CCCCCCCCCC=O
not listed: [2]
inactive: all other assays above

NNc1nc(-c2ccc(N)cc2)cs1
not listed: [2]
inactive: all other assays above

O=C(O)c1ccc([N+](=O)[O-])cc1
not listed: [3]
inactive: all other assays above

CNCCO
not listed: [2] | [9]
inactive: all other assays above

CC(=O)Nc1ccccc1O
not listed: [2] | [6] | [9]
inactive: all other assays above

CC(=O)O[C@]1(C(C)=O)CC[C@H]2[C@@H]3C[C@H](C)C4=CC(=O)CC[C@]4(C)[C@H]3CC[C@@]21C
not listed: [3] | [6] | [7]
inactive: all other assays above

OCC(CO)(CO)COCC(CO)(CO)CO
not listed: [2]
inactive: all other assays above

C=CC(=O)NCOCC(C)C
not listed: [2] | [6] | [9]
inactive: all other assays above

CC(=O)Nc1ccc(C)cc1C
not listed: [2] | [7]
inactive: all other assays above

C=C(C)C(=O)OCc1ccccc1
not listed: [2] | [6]
inactive: all other assays above

c1ccc2sc(SN(C3CCCCC3)C3CCCCC3)nc2c1
not listed: [2] | [4]
inactive: all other assays above

Nc1ccc(F)c([N+](=O)[O-])c1
not listed: [3] | [6]
inactive: all other assays above

CCCCO
not listed: [2] | [9]
inactive: all other assays above

Sc1nc(S)nc(S)n1
not listed: [2] | [9]
inactive: all other assays above

O=C(O)c1cn(C2CC2)c2cc(N3CCNCC3)c(F)cc2c1=O
inactive: [2] | [3] | [10] | [4]

O=C(O)Cc1cccc2ccccc12
not listed: [2] | [9]
inactive: all other assays above

CC(C)=CCCC(C)CC=O (stereo not drawn)
inactive: [1] | [2] | [3] | [5] | [7]

CN(C)CCOCCN(C)C
not listed: [3]
inactive: all other assays above

BrC1CCC(Br)C(Br)CCC(Br)C(Br)CCC1Br (stereo not drawn)
active: [5] 87 µM | [7] 49.2 µM
not listed: [3] | [8]
inactive: all other assays above

CCN(CC)c1ccc2c(-c3ccccc3C(=O)O)c3ccc(=[N+](CC)CC)cc-3oc2c1
inactive: [4] | [5] | [9]
active: [1] 70.4 µM | [3] 59.9 µM | [8] 154 µM | [6] 178 µM | [7] 156 µM

O=Nc1ccc(Nc2ccccc2)cc1
active: [1] 13.7 µM | [3] 25.4 µM | [5] 25.2 µM | [7] 20 µM | [9] 59.3 µM
inactive: [10] | [4]

OC1C(O)C(O)C(O)C(O)C1O (stereo not drawn)
not listed: [2] | [3] | [9]
inactive: all other assays above

CCCc1c(OCCCOc2ccc(OCC(=O)O)cc2)ccc(C(C)=O)c1O
active: [6] 150 µM
inactive: [1] | [2] | [10] | [4] | [5]

OCc1cccnc1
not listed: [3] | [8]
inactive: all other assays above
